NADH coupling: inhibition of NAD/NADH coupling enzymes, library profiling; coupled PK/LDH NADH assays, four targets; IC50, µM (top dose mostly 10 µM), without a hit: at the highest dose inhibition; hit rate 0.02% among 65,000; AID 774;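 active = single-dose screening hits from any of four coupled enzyme assays that gave an IC50 when retested across doses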;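 note: the DPM-DC format reads NADH fluorescence rather than 340 nm absorbance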
PMK inhibit: blocks S. pneumoniae phosphomevalonate kinase | purified PMK, PK/LDH-coupled NADH absorbance 340 nm | inhibition, % at 10 µM | hit rate 0.49% among 65,000 | AID 539;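 active = top-ranked compounds by inhibition in the single 10 µM screen, taking a fixed number of the strongest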;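 note: 0% = full reaction with DMSO carrier and 100% = background rate without enzyme reaction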
Abs 340nm: absorbance at 340 nm; fold change at 10 µM; AID 708; 65,000 tested, under 10 active; compound absorbance at 340 nm, fold over control;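 active = at 10 µM dose, initial 340 nm absorbance at least 2 fold that of control wells; inactive = change under 2 fold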;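 note: initial absorbance extrapolated from kinetic A340 decline of NADH oxidation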
Autofluor 339: intrinsic fluorescence of library compounds, ex339/em460 – biochemical, MLSMR library, data from DPM-DC assay, artefact control, profiling panel; hit rate 5.5% among 65,000; compound autofluorescence, ex339/em460 nm, NADH buffer; hits give high values; 1 = no-compound wells, NADH background; fluorescence fold increase at 10 µM;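 active = at 10 µM, mean starting fluorescence two-fold or more over control wells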;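 note: signal is the first read of a kinetic run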
Spn DPM-DC inh: blocks S. pneumoniae diphosphomevalonate decarboxylase; purified DPM-DC, PK/LDH coupled NADH fluorescence; calls only at 10 µM; hit rate 0.49% among 65,000; AID 556;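 active = the 320 compounds with the highest percent inhibition in the single-dose primary screen, excluding strongly autofluorescent ones, cut at about 32% in these data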;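 note: kinetic rate of NADH fluorescence loss reporting ADP formed by the decarboxylase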
MK inhibit: blocks S. pneumoniae mevalonate kinase; purified MK, PK/LDH-coupled NADH absorbance 340 nm; inhibition, % at 10 µM; hit rate 0.48% among 65,000;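 active = ranked among the strongest by inhibition in the single 10 µM screen, a fixed top-ranked set picked for dose follow-up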
An asterisk follows results filed as active; i = inactive; . = not tested or not shown; + = active, no number; [ ] = another dose, or the depositor's remark. This is a sample that favours compounds with a hit; in the whole collection about 6.5% have one here.

SMILES	NADH coupling	PMK inhibit	Abs 340nm	Autofluor 339	Spn DPM-DC inh	MK inhibit
Cc1cccc(S(=O)(=O)c2c(N)n(/N=C/c3cccnc3)c3nc4ccccc4nc23)c1	12%	9	1.1	3.7*	.	15
COc1ccc(NC(=O)CN(C)S(=O)(=O)c2ccc3c(c2)OCCO3)c2ncccc12	6%	16	1	1.1	i	0
CCC(OC(=O)CC1Sc2ccccc2NC1=O)C(=O)NCC1CCCO1 (configuration not stated)	2%	7	1	1.1	i	0
CCCOc1ccc(C2C(=O)N(C3CCCCC3)CC(=O)N2CCCOCC)cc1OC (configuration not stated)	9%	26*	0.98	0.99	i	0
CC1(C)CC(C)(O)P(=O)(c2ccccc2)O1 (configuration not stated)	14%	30*	0.97	1.1	i	11
Cc1cc(C)c2c(=O)n(CC(=O)NCCCN3CCOCC3)sc2n1	10%	10	0.99	1.2	i	23
CCCC1C2CN(C(C)C)CC=C2C(C#N)=C(N)C1(C#N)C#N (configuration not stated)	13%	6	1	4*	i	8
CCOC(=O)N1CCN(c2nc3ccccc3nc2C(C#N)S(=O)(=O)c2ccc(C)cc2)CC1 (configuration not stated)	9%	14	1.1	1.3	i	7
NC(=O)c1c(NC(=O)c2cc3ccccc3o2)sc2c1CCC2	5%	9	1.1	2.1*	.	0
CCOC(=O)C(C)c1nc2ccccc2[nH]c1=O (configuration not stated)	7%	7	1.1	1.6	i	3
Cc1ccc(-c2cc(C(F)F)n3ncc(C(=O)NCc4ccco4)c3n2)cc1	4%	2	1.1	2.3*	.	6
CC(=O)N(CC1CCCO1)c1nnc(-c2cnccn2)s1 (configuration not stated)	0%	0	1	1.5	i	0
COC(=O)c1[nH]c2cccc(OC)c2c1NC(=O)CCN1CCN(c2ccccc2OC)CC1	20%	13	1	3.1*	+	12
CCOc1ccc(OCC)c(N=c2oc3c(C)ncc(CO)c3cc2C(N)=O)c1	2%	4	1	0.97	i	1
N#CC1=C(SCc2ccccc2Cl)NC(=O)C(C(N)=O)C1 (configuration not stated)	6%	10	1	1.1	i	0
Cc1cc(C(F)F)n2ncc(C(=O)NCc3ccccc3C(F)(F)F)c2n1	9%	21	1	1.2	i	5
COc1cccc(C(c2sc3nc(C)nn3c2O)N2CCc3ccccc3C2)c1 (configuration not stated)	0%	0	1.1	1.1	i	1
COc1ccc(C)cc1NCc1cccc(OC)c1OC	6%	0	1	1	i	47*
CCOC(=O)CCc1c(C)n(CC)c2cc(-c3ccccc3OC)nn2c1=O	13%	13	1	3.6*	i	0
Cc1cc(C)n(-c2ncnc3sc4c(c23)CCCC4)n1	5%	16	1	2.3*	i	0
O=C(Nc1cccc2ccccc12)OC1C=CS(=O)(=O)C1 (configuration not stated)	8%	11	1	1.1	i	8
O=C(NCC1CCCO1)c1ccc2c(=O)n(CCc3ccccc3)c(=O)[nH]c2c1 (configuration not stated)	9%	20	1.1	1.4	i	4
CCCN(CCO)Cc1cccc(Cl)c1	14%	0	1.1	1.1	i	41*
CCOC(=O)C1CCN(S(=O)(=O)c2ccc3c4c(cccc24)C(=O)N3)CC1	7%	8	1.1	2.1*	.	5
CCC1Oc2ccccc2N(CC(=O)NCCCN2CCN(Cc3ccccc3)CC2)C1=O (configuration not stated)	5%	15	0.99	1	i	0
SMILES	NADH coupling	PMK inhibit	Abs 340nm	Autofluor 339	Spn DPM-DC inh	MK inhibit
O=c1[nH]c2cc3c(cc2cc1CN(Cc1nnnn1CC1CCCO1)C1CCCCC1)OCO3 (configuration not stated)	8%	16	1.1	1.6	i	7
O=C(NCc1ccc2c(c1)OCO2)c1cc2n(n1)C(C(F)(F)F)CC(c1ccc3c(c1)OCO3)N2 (configuration not stated)	4%	25*	0.96	1	i	0
Cc1coc2cc3oc(=O)c4c(c3cc12)CCC4	4%	9	1	2.8*	+[may fluoresce]	10
CC(C)c1nc2sc3c(SCC(=O)NCc4ccco4)ncnc3c2c2c1CCC2	4%	0	1.1	1.1	i	11
Cc1nc2nc(C)c(CCC(=O)N3CCOCC3)c(C)n2n1	15%	6	1	0.68	+	4
O=C(NCC1CCC(C(=O)O)CC1)c1cccnc1 (configuration not stated)	4%	6	1	1	i	5
CCc1cc2c(=O)c(-c3cscn3)coc2c(CN(C)C)c1O	4%	1	1.1	2.3*	.	6
Cc1ccc2cc3cc(C(=O)NCCN4CCOCC4)oc3nc2c1	14%	5	1.1	3.2*	.	0
COc1ccc(-c2ncc3ccccn23)cc1	12%	11	1.1	3.2*	.	12
Nc1c(C(=O)CCC(=O)O)oc2ccc(Cl)cc12	8%	12	1.1	1.6	i	0
CN1CCc2cc3c(c4c2C1CC41CCC(=NO)CC1)OCO3 (configuration not stated)	13%	7	1	1.8	i	12
COC(=O)c1[nH]c2cccc(OC)c2c1NC(=O)CN1CCOCC1	3%	0	1.1	2.9*	i	2
CCOC(=O)c1c(NC(=O)c2cccs2)sc2c1CCN(C(=O)OCC)C2	2%	10	1	2*	.	0
CN(C)c1oc(-c2ccccc2Cl)nc1S(=O)(=O)c1ccccc1	7%	0	1.1	1.1	i	8
Cc1noc(C)c1S(=O)(=O)NCc1ccc2c(c1)OCO2	8%	10	1.1	1.1	i	13
O=C1c2ccccc2C(=O)N1CCn1c(=O)oc2ccccc21	5%	3	1	1.1	i	12
O=C(Nc1nnc(-c2ccncc2)s1)C1CCCO1 (configuration not stated)	3%	0	1.1	3.7*	.	6
O=C(Nc1cccc(-c2cn3cccnc3n2)c1)c1ccc2c(c1)OCO2	8%	10	1	5.3*	.	5
CC(=O)N(Cc1cc2cc(C)c(C)cc2n2nnnc12)CC1COCCO1 (configuration not stated)	6%	18	1	1.1	i	0
O=C(c1cccn2c(=O)c3ccc(Cl)cc3nc12)N1CCN(Cc2ccc3c(c2)OCO3)CC1	15%	22	1.1	4.9*	.	7
O=P(C1=C(N2CCOCC2)/C(=C\c2ccccc2)CC1)(N1CCOCC1)N1CCOCC1	8%	16	1.1	1.2	i	1
N#Cc1c(C(F)(F)F)cc(-c2ccccc2)nc1SCc1nc(N)nc(N2CCOCC2)n1	9%	21	1.1	1.2	i	0

Screening data from PubChem.
